Jurkat NFkB inh – inhibitors of induced NF-kB luciferase reporter, primary screen, TCR NF-kB activation inhibitor project, cell-based, luminescence, uHTS. Jurkat, PMA/ionomycin-induced NF-kB luciferase reporter. inhibition, % at 4 µM. actives 0.53% (n = 330,000); in the data active = inhibition above about 50%
Mdm2-MdmX inh – inhibitors of human Mdm2-MdmX association, primary screen, cell-based, luminescence, split luciferase, SaOS-2, uHTS; Protein Mdm4 (Homo sapiens) + E3 ubiquitin-protein ligase Mdm2 (Homo sapiens), …; SaOS-2 split-luciferase Mdm2/MdmX complementation; inhibition, % at 8 µM; actives 3% (n = 330,000);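 active = inhibition of at least 50% at 8 µM in the primary screen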
Beta apoptosis – inhibitors of cytokine-induced beta cell apoptosis, primary screen, luminescence; INS-1E cytokine-induced death, ATP luminescence, 48 h; percent of positive-control rescue, neutral wells zero; protection from apoptosis, % (no concentration beside the values); actives 0.8% (n = 300,000); AID 435005, 2010;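 active = Every replicate reaches about 75%, or at least half do and their mean reaches it too, limit read from the data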;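 also: 0% = cytokine-treated negative control wells and 100% = positive control rescue; higher means more ATP so stronger rescue from cytokine killing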
Gli-Sufu block – Gli-Sufu pathway antagonists, primary screen, luciferase luminescence, Sufu-KO-LIGHT cells, uHTS | inhibition, % at 5 µM | actives 0.74% (n = 340,000) | Sufu-KO-LIGHT fibroblasts, Gli luciferase reporter luminescence;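 active = inhibition above about 55%, limit read from the data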;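 also: 0% = DMSO-treated cells and 100% = wells with medium but no cells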
697 NFkB inh – inhibitors of PMA/ionomycin-induced NF-kB reporter, 697 cells, primary screen, B-cell NF-kB inhibitor project, cell-based, luminescence, uHTS | 697 B-cell NF-kB luciferase reporter, 16 h | inhibition, % at 4 µM | actives 0.33% (n = 330,000) | AID 435022, 2010; in the data active = inhibition above about 35%
Mdm2 MdmX conf – Mdm2-MdmX complex disruptors, retested hits, confirmation, luminescence, single concentration | inhibition, % at 8 µM | Mdm2-MdmX binding, luminescent assay | AID 489028, 2010 | shares compounds with Mdm2-MdmX inh | actives 55% (n = 10,000); in the data active = inhibition above about 40%
FLuc counter – full-length luciferase signal inhibition, confirmation, counter-screen for Mdm2/MdmX interaction inhibitor project, cell-based, single concentration, SaOS-2; inhibition, % at 8 µM; SaOS-2 full-length luciferase counterscreen, luminescence; shares compounds with Mdm2-MdmX inh; actives 77% (n = 6,200); AID 504607, 2011;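 active = mean inhibition at 8 µM reaching about 37%, which flags the compound as non-specific, limit read from the data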;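 also: p53-null SaOS-2 cells with luciferase driven by a doxycycline-inducible promoter; compound on cells about two nights before reading with doxycycline added after day one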
* marks the source's active call; other numbers are inactive results; x = not tested or not shown. Most compounds without a hit are left out; they make up all but 4% or so of the library.

SMILES	Jurkat NFkB inh	Mdm2-MdmX inh	Beta apoptosis	Gli-Sufu block	697 NFkB inh	Mdm2 MdmX conf	others
CCOc1cc(N2CCOCC2)c(OCC)cc1NC(=O)C1=COCCO1	-10.0	13.0	x	15.0	12.0	x
N#Cc1ccc(C23CC4(C2)[C@H](CN(P(=O)(c2ccccc2)c2ccccc2)[C@@H]4c2ccccc2)C3c2ccc(Cl)nc2)cc1 (some centres undefined)	27.3	56.1*	4.4	9.9	21.6	24.6	FLuc counter=53.7*
Fc1ccccc1C1c2[nH]c3ccccc3c2CCN1CCCn1cccn1 (centres undefined)	-8.5	58.6*	-4.2	4.3	-5.0	22.2
O=C(NC1=C(NC2CCS(=O)(=O)C2)C(=O)c2ccccc2C1=O)c1ccccc1 (centres undefined)	49.3	90.0*	40.9	-4.5	5.5	59.6*	FLuc counter=49.5*
CCc1nnc(NC(=O)CSc2nnc(-c3ccccc3O)n2-c2ccc(C)cc2C)s1	12.1	62.6*	5.4	3.3	-39.3	53.1*	FLuc counter=61.0*
Oc1ccc(CN2CCCc3ccccc32)c2cccnc12	-8.6	79.3*	103.4*	10.3	-113.9	75.7*	FLuc counter=42.9*
COc1ccc(NC(=O)CS(=O)(=O)c2cccc(Cl)c2)cc1	-25.7	1.4	2.2	4.1	1.5	x
CC(NC(=O)c1cnccn1)c1ccc(S(N)(=O)=O)cc1 (centres undefined)	2.2	-4.1	1.2	3.4	-0.5	x
CCc1nn(CC(=O)NC2CCN(Cc3ccccc3)CC2)c(=O)c2cc3cc(F)ccc3n12	20.4	58.0*	3.0	25.7	4.2	20.4
O=C(Nc1nc(-c2ccc(S(=O)(=O)N3CCOCC3)cc2)cs1)c1ccccc1	30.0	15.0	5.8	35.7	-36.5	x
COc1cc(OC)c2c(-c3cccc(-c4ccc(NC(C)=O)cc4)c3)cc(=O)oc2c1	x	60.2*	x	36.8	-23.3	63.2*	FLuc counter=79.4*
CC(C)c1ccc(/C=C/c2[nH]c(=O)[nH]c(=O)c2[N+](=O)[O-])cc1	-109.0	-11.8	-1.2	7.0	-147.5	x
O=C(Nc1cccc(-c2nc3ccccc3[nH]2)c1)c1ccco1	-14.8	-29.0	3.3	-12.3	-38.0	x
Cc1ccc(-n2cc(CN3CCC(CO)(Cc4cccc(C(F)(F)F)c4)CC3)cn2)cc1	-1.3	83.6*	11.2	29.6	-25.3	48.1*	FLuc counter=69.2*
Cc1cccn2c(=O)nc(SCC(=O)N3CCC(Cc4ccccc4)CC3)nc12	4.4	10.1	x	16.6	9.5	x
Cc1ccnc(NC(=O)Cc2ccc(-c3ccccc3)cc2)c1	11.5	90.7*	70.7	-194.0	-77.9	94.0*	FLuc counter=144.8*
NC(=O)c1cc(S(=O)(=O)NCCc2ccc(S(N)(=O)=O)cc2)cs1	10.0	14.9	0.3	4.5	-1.7	x
O=C(NNc1c(F)c(F)cc(F)c1F)C1CCN(S(=O)(=O)c2ccccc2F)CC1	-25.0	-16.5	2.6	0.5	21.7	x
Cc1nc(NC(=O)CN2CC(C)OC(C)C2)sc1C(=O)N(C)C (centres undefined)	-3.1	21.6	-9.3	-8.9	4.0	x
Nc1cc(C(=O)c2ccccc2)ccc1[N+](=O)[O-]	5.6	17.9	-8.6	-4.2	8.5	x
COc1cc(C(=O)NCC(=O)N2CCN(S(=O)(=O)c3cc(C)ccc3C)CC2)cc(OC)c1OC	19.5	53.3*	1.5	7.9	-23.5	52.5*	FLuc counter=42.2*
Cc1nc2c(-c3ccc(F)cc3)c(C)nn2c(C)c1CCC(=O)Nc1ccccc1	12.4	23.7	7.5	-2.3	1.2	x
COc1ccccc1/C=C1\SC(=S)N(CCC(=O)NCCc2ccc(O)cc2)C1=O	-8.4	59.6*	x	-4.0	-35.0	38.2	FLuc counter=68.8*
COc1cc2ccccc2cc1C(=O)N(CCN(C)C)c1nc2ccc(C)cc2s1	18.4	68.2*	21.3	13.9	0.8	56.0*	FLuc counter=44.7*
CCOc1ccc(-c2nc(N)ncc2Oc2ccc(OC)cc2)c(O)c1	10.5	13.5	-21.6	1.4	-2.2	x
SMILES	Jurkat NFkB inh	Mdm2-MdmX inh	Beta apoptosis	Gli-Sufu block	697 NFkB inh	Mdm2 MdmX conf	others
C[C@H](NC(=O)c1[nH]cnc1C(=O)Nc1ccccc1)c1ccccc1	-8.0	15.4	-2.2	-9.3	-6.4	x
Cn1nnnc1Sc1ncnc2scc(-c3ccsc3)c12	-12.6	99.6*	-3.9	37.1	-89.0	85.3*	FLuc counter=52.7*
N/C(=N\OC(=O)c1ccc2ccccc2c1)c1cccc([N+](=O)[O-])c1	-51.2	83.2*	-7.4	-40.4	-29.1	3.6
CCOC(=O)c1ccc(-c2ccc(/C=N/NC(=O)CN(c3ccccc3Br)S(C)(=O)=O)o2)cc1	-41.1	51.0*	8.4	-48.2	-101.9	-4.0
C=CCc1ccccc1OCC(=O)N/N=C/c1ccc(OC(C)=O)cc1OC(C)=O	14.6	52.0*	-21.4	-6.6	-38.5	51.0*	FLuc counter=37.3*
COc1ccccc1/C(C)=N/Oc1cc(N)cc([N+](=O)[O-])c1	3.1	-9.8	-2.0	-20.1	13.4	x
CCOc1ccc(Br)cc1S(=O)(=O)NC1=NCCCCC1	3.9	-20.8	-12.3	-3.9	15.4	x
COc1ccc(S(=O)(=O)N2CCCCCC2)cc1C(=O)N(C)Cc1ccco1	-7.9	7.4	0.2	-8.9	7.2	x
COc1ccc(OCC(O)Cn2c(=N)n(CCN3CCCCC3)c3ccccc32)cc1 (centres undefined)	-7.3	52.5*	2.4	14.2	-11.0	40.9*	FLuc counter=76.8*
CN(Cc1ccccc1)C(=O)c1ccc(NC(=O)Cc2ccc(NC(=O)C3CCCN(C(=O)C4CC4)C3)cc2)cc1 (centres undefined)	x	x	x	-1.0	x	x
Cc1cccc2c(=O)c(C(=O)NCCc3ccccc3)c[nH]c12	-32.1	17.5	11.7	-14.7	-18.2	x
CC1Cc2ccccc2N1C(=O)c1cc2c(=O)n3ccccc3nc2n1C (centres undefined)	20.9	53.0*	0.1	6.6	17.8	10.2
Cc1ccc(-c2nn3c(C)nnc3s2)cc1NC(=O)c1ccc(-c2ccc(Cl)cc2Cl)o1	14.3	79.6*	x	18.6	14.2	25.1
CCC(=O)N1CCN(c2ccc(NC(=O)c3ccco3)cc2Cl)CC1	-13.2	-24.1	x	-20.5	-1.6	x
Cc1cc(C(=O)Nc2ccc(Cl)cc2)c(C)n1-c1ccccc1	37.1	88.8*	x	69.5*	-81.2	89.0*	FLuc counter=30.6

Screening data deposited in PubChem BioAssay by several laboratories.
